Source: PubChem (National Center for Advancing Translational Sciences (NCATS))
HT1080-NT tox – kills 2HG-producing HT-1080-NT fibrosarcoma cells; HT-1080-NT fibrosarcoma viability, CellTiter-Glo ATP luminescence, 48 h; Potency, µM (doses to about 46.1 µM), inactives show top-dose activity, negative = less viability, hits mostly cytotoxic; 360,000 tested, 1.6% active; AID 686970;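 note: NT is the 2HG producing partner of a matched IDH1 knockdown line; 0% = DMSO-treated cells and -100% = media-only wells without cells; nearly all actives have a fitted effect of over 55% in size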
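Toxicity toward the 2HG-producing NT line was scored as %Activity, normalised to DMSO and no-cell wells, from CellTiter-Glo luminescence after 48 hours' treatment.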
KB-V1 cytotox – KB-V1 MDR subline cytotoxicity; 400,000 tested, 3.4% active; Potency, µM (top dose mostly 46.1 µM), hits mostly cytotoxic; KB-V1 MDR cells viability, CellTiter-Glo, 72 h; note: nearly all actives have a fitted effect of over 60% in size
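KB-V1 cells (P-gp-expressing MDR subline of KB-3-1) in phenol-red-free DMEM with 10% FBS were exposed to library compounds over a concentration series for 72 h at 37 degrees C. Viability read by CellTiter-Glo luminescence; concentration-effect curves fitted after normalization.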
HT1080 IDH1KD tx – HT-1080 IDH1 knockdown cell toxicity (counter line); HT-1080 IDH1 knockdown viability, ATP luminescence, 48 h; Potency, µM (top dose mostly 46.1 µM), for the others: top-dose activity, negative = toxicity, actives largely listed as cytotoxic; 360,000 tested, 2% active; AID 686971;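 note: 0% = DMSO wells and -100% = cell-free medium wells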
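Using the IDH1-knockdown HT-1080 line run in the same batch and compound series as the NT line, viability after 48 h at 37 °C was determined by CellTiter-Glo luminescence and expressed as % activity.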
DT40 TDP1 CPT – growth inhibition of DT40 Tdp1-/-;hTDP1 cells with camptothecin (screen for TDP1 inhibitors); chicken DT40 Tdp1-/-;hTDP1 cells + 20 nM CPT, ATP luminescence, 48 h; Potency, µM (top dose mostly 46.2 µM), without a hit: top-dose activity change, negative = growth inhibition, hits mostly inhibitors; 420,000 tested, 12% active; AID 686979; note: nearly all actives have a fitted effect of over 55% in size
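Cell growth measured by CellTiter-Glo luminescence after a minimum 48 h, 37 C compound exposure with 20 nM CPT in Tdp1-knockout DT40 cells stably expressing hTDP1, seeded 400/well; qHTS titration format.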
DT40 TDP1 no CPT – qHTS for Inhibitors of human tyrosyl-DNA phosphodiesterase 1 (TDP1): qHTS in cells in absence of CPT; DT40 Tdp1-/- hTDP1 cells, no CPT, ATP luminescence, 48 h; Potency, µM (titrated, usually from 46.2 µM), for the others: at the highest dose activity change, negative = growth inhibition, hits mostly inhibitors; 420,000 tested, 15% active; AID 686978, 2013; note: nearly all actives have a fitted effect of over 55% in size
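Seeded 400 DT40-hTDP1 cells/well (vehicle DMSO, no 20 nM CPT); pinned compounds; ≥48 hr at 37 °C; CellTiter-Glo luminescence as viability measure.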
KB-3-1 tox – KB-3-1 parental cell cytotoxicity. 400,000 tested, 1.4% active. Potency, µM (top dose mostly 46.1 µM), usual class: cytotoxic. KB-3-1 viability, CellTiter-Glo ATP luminescence, 72 h; note: nearly all actives have a fitted effect of over 60% in size
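Screening of KB-3-1 cells (DMEM, 10% FBS, phenol-red free) ran from lowest to highest compound concentration; after 72 h at 37 °C viability was read luminescently and curves fitted.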
Active calls of the source: *. The list is not random: actives were taken first. Their share in the collection is about 19%. Calls come from the whole dose curve; as a rule, active = well fitted curve in the direction sought with a large enough effect; inconclusive = small, poorly fitted or top-dose-only effect, or another doubt; inactive = no such curve, though single readings can be large; an effect the other way counts as inactive or inconclusive. Unless noted, % is set by controls: 0 for no effect and ±100 for the full control effect; potency is the fitted concentration of half-maximal effect.

Screening CC(C)Cn1c(N)c(C(=O)COC(=O)c2cnc(Cl)c(Cl)c2)c(=O)n(C)c1=O returned HT1080-NT tox -16%, KB-V1 cytotox inactive, HT1080 IDH1KD tx -6%, DT40 TDP1 CPT 18µM*, DT40 TDP1 no CPT inconclusive and KB-3-1 tox inactive.
Screening Cc1ccc(Cl)cc1N1CCN(C(=O)c2ccc3c(c2)CCN3S(=O)(=O)c2ccccc2)CC1 returned KB-V1 cytotox inactive, DT40 TDP1 CPT 9.2µM*, DT40 TDP1 no CPT 10µM* and KB-3-1 tox inactive.
Screening CCNC(=S)Nc1ccc(Cl)cc1 returned HT1080-NT tox 14%, KB-V1 cytotox inactive, HT1080 IDH1KD tx 14%, DT40 TDP1 CPT -17%, DT40 TDP1 no CPT -34% and KB-3-1 tox inactive.
For CCCNC(=O)C1(C)CCCN(CCC(=O)c2ccccc2)C1 (stereo not drawn) the results were HT1080-NT tox inconclusive, KB-V1 cytotox inactive, HT1080 IDH1KD tx inconclusive, DT40 TDP1 CPT 5.8µM*, DT40 TDP1 no CPT 7.3µM* and KB-3-1 tox inactive.
CC(C)=CCn1c2ccc(NC(=O)NCc3ccc(F)cc3)cc2c(=O)n1C was read as HT1080-NT tox inconclusive, KB-V1 cytotox inactive, HT1080 IDH1KD tx 2.3µM*, DT40 TDP1 CPT 2.1µM*, DT40 TDP1 no CPT 1.6µM* and KB-3-1 tox 4.6µM*.
Screening CC(=O)c1cccc(-n2nnnc2SCC(=O)Nc2cccc(NC(=O)c3ccco3)c2)c1 returned HT1080-NT tox -1%, KB-V1 cytotox inactive, HT1080 IDH1KD tx -6%, DT40 TDP1 CPT -26%, DT40 TDP1 no CPT inconclusive and KB-3-1 tox inactive.
For CC1(N(O)/C=C2\C=CC=CC2=O)CCCCC1=O (stereo not drawn) the results were HT1080-NT tox -3%, KB-V1 cytotox inactive, HT1080 IDH1KD tx 2%, DT40 TDP1 CPT -8%, DT40 TDP1 no CPT 19% and KB-3-1 tox inactive.
Screening COc1ccc(C(=O)NC(=S)N2CCCC2)cc1 returned HT1080-NT tox 15%, KB-V1 cytotox inactive, HT1080 IDH1KD tx 9%, DT40 TDP1 CPT -9%, DT40 TDP1 no CPT 1% and KB-3-1 tox inactive.
Cn1ccc2c(-c3ccc(F)cc3)cc3c(c21)C1CCC3C1 (stereo not drawn) was read as HT1080-NT tox 0%, KB-V1 cytotox inactive, HT1080 IDH1KD tx -5%, DT40 TDP1 CPT -26%, DT40 TDP1 no CPT inconclusive and KB-3-1 tox inactive.
C#CCOCCOCCOCCNc1nc(N2CCN(C(=O)C([C@@H](C)CC)n3cc(C(N)COC(=O)C(F)(F)F)nn3)CC2)nc(N2CCN(C(=O)C([C@@H](C)CC)n3cc(C(N)CC(C)C)nn3)CC2)n1 (stereo partly drawn) was read as HT1080-NT tox 10%, KB-V1 cytotox inconclusive, HT1080 IDH1KD tx 15%, DT40 TDP1 CPT 7%, DT40 TDP1 no CPT -4% and KB-3-1 tox inconclusive.
Screening CN(C)c1ccc(/C=C/c2ccnc3ccccc23)cc1Cl returned KB-V1 cytotox inconclusive, DT40 TDP1 CPT inconclusive, DT40 TDP1 no CPT 10µM* and KB-3-1 tox inconclusive.
Screening OC(CN1CCN(c2ncc(C(F)(F)F)cc2Cl)CC1)c1ccccc1 (stereo not drawn) returned HT1080-NT tox -22%, KB-V1 cytotox inactive, HT1080 IDH1KD tx 9%, DT40 TDP1 CPT inconclusive, DT40 TDP1 no CPT inconclusive and KB-3-1 tox inactive.
`CCNc1nc(SCC(=O)Nc2ccc(Cl)c(Cl)c2)nc(N(C)C)n1` gave HT1080-NT tox -6%, KB-V1 cytotox inactive, HT1080 IDH1KD tx 1%, DT40 TDP1 CPT inconclusive, DT40 TDP1 no CPT 15µM* and KB-3-1 tox inactive.
For COCCCn1c(C2CCCCC2)nc2oc3cc(OC)ccc3c(=O)c2c1=O the results were HT1080-NT tox 9%, KB-V1 cytotox 23µM*, HT1080 IDH1KD tx 15%, DT40 TDP1 CPT inconclusive, DT40 TDP1 no CPT 21µM* and KB-3-1 tox inconclusive.
`CN(C)S(=O)(=O)c1ccc(NC(=O)N2CCN(c3ccccc3Cl)CC2)cc1` gave HT1080-NT tox -20%, KB-V1 cytotox inconclusive, HT1080 IDH1KD tx -24%, DT40 TDP1 CPT -28%, DT40 TDP1 no CPT inconclusive and KB-3-1 tox inactive.
Cc1ccc(N(CC(O)COCc2ccco2)S(=O)(=O)c2ccc(C)cc2)cc1 (stereo not drawn) was read as HT1080-NT tox -3%, KB-V1 cytotox 21µM*, HT1080 IDH1KD tx inconclusive, DT40 TDP1 CPT inconclusive, DT40 TDP1 no CPT inconclusive and KB-3-1 tox inactive.
O=C(CN1C(=O)C(=O)N(Cc2ccccc2)C1=O)Nc1cc(Cl)cc(Cl)c1 was read as HT1080-NT tox 23µM*, KB-V1 cytotox inconclusive, HT1080 IDH1KD tx inconclusive, DT40 TDP1 CPT inconclusive, DT40 TDP1 no CPT inconclusive and KB-3-1 tox 23µM*.
For OC(c1ccccc1)c1ncc(-c2cccc(C(F)(F)F)c2)[nH]1 (stereo not drawn) the results were HT1080-NT tox 11%, KB-V1 cytotox inactive, HT1080 IDH1KD tx -5%, DT40 TDP1 CPT inconclusive, DT40 TDP1 no CPT inconclusive and KB-3-1 tox inactive.
Screening COc1cccc(CN2Cc3cccc4c3[C@H](C=CC4)CC2=O)c1 returned KB-V1 cytotox inconclusive, DT40 TDP1 CPT inconclusive, DT40 TDP1 no CPT inconclusive and KB-3-1 tox inactive.
CCn1cc2nc(SCC(=O)Nc3ccc(C)cc3C)n(Cc3ccc(C)cc3)c(=O)c2n1 was read as DT40 TDP1 CPT 3.7µM* and DT40 TDP1 no CPT 5.2µM*.
O=C1CCCC(=O)N1c1ccc(F)cc1 was read as HT1080-NT tox 10%, KB-V1 cytotox inactive, HT1080 IDH1KD tx 10%, DT40 TDP1 CPT 19%, DT40 TDP1 no CPT 1% and KB-3-1 tox inactive.
For Cc1cccc(C(=O)N2CCCC(CCC(=O)N3CCN(c4ccccn4)CC3)C2)c1C (stereo not drawn) the results were HT1080-NT tox 8%, KB-V1 cytotox inconclusive, HT1080 IDH1KD tx -7%, DT40 TDP1 CPT inconclusive, DT40 TDP1 no CPT inconclusive and KB-3-1 tox inactive.
Screening CN1/C(=C\C(=O)C[n+]2cccc(Br)c2)C(C)(C)c2ccccc21 returned HT1080-NT tox -28%, KB-V1 cytotox inactive, HT1080 IDH1KD tx -43%, DT40 TDP1 CPT 4.6µM*, DT40 TDP1 no CPT 5.8µM* and KB-3-1 tox inconclusive.
`COc1cc(CNCc2ccccn2)ccc1OCc1ccc(Cl)cc1Cl` gave HT1080-NT tox 23µM*, KB-V1 cytotox inconclusive, HT1080 IDH1KD tx 21µM*, DT40 TDP1 CPT inconclusive, DT40 TDP1 no CPT inconclusive and KB-3-1 tox inconclusive.
